For 40 compounds, outcome and AC50 results are on record in PubChem BioAssay (EPA / NIEHS).

Active and inactive are the calls of the source. Rule for the calls: active = hit-call score of the fitted dose curve at least 0.9, where 1 is the maximum; inactive = score below 0.9.

Read-out in this test: Forkhead box O1 (FOXO1), FOXO1 (gene 2308)
Description: LTEA_HepaRG_FOXO1: Life Technologies and Expression Analysis (LTEA) Assay for Forkhead box O1 (FOXO1) using HepaRG (AID 2283456). The following applies: mRNA level, 48 h; actives raise or lower the signal. The procedure:
LTEA_HepaRG is a cell based, multiplexed-readout assay that uses HepaRG, a human liver cell line, with measurements taken at 48 hours after chemical dosing on a 96-well plate.LTEA_HepaRG_FOXO1 is one of 102 assay component(s) measured in the LTEA HepaRG cell culture assay. It is a marker of Cell proliferation, survival, death.Data from the assay component LTEA_HepaRG_FOXO1 was analyzed into 1 endpoint. This assay endpoint, LTEA_HepaRG_FOXO1, was analyzed with bidirectional fitting relative to DMSO as the negative control and baseline of activity. Using a type of inducible reporter, measures of mRNA induction for gain or loss-of-signal activity can be used to understand regulation of transcription factor activity. To generalize the intended target to other relatable targets, this assay endpoint is annotated to the dna binding intended target family, where the subfamily is forkhead box protein.
A total of 1060 chemcials from the ToxCast library were tested in eight-point concentration-response experiments. Cell culture and cytotoxicity assays were conducted at Thermo Fisher Scientific's Custom Services facility (Madison, WI). A single lot of human HepaRG cells (Thermo Fisher Scientific, Frederick, MD) was used for the cell culture experiments. 96-well format collagen type I coated plates of human HepaRG cells were prepared using established methods. Briefly, cryopreserved HepaRG cells were thawed, plated at a density of approximately 100,000 cells/well in HepaRG Thaw, Plate, and General Purpose media (HPRG770, Thermo Fisher Scientific), and incubated for 48 hours. 0.5% DMSO was selected as vehicle control to balance the requisite need of DMSO in HepaRG cultures to maintain differentiation (for example, baseline metabolism, proportions of hepatocytes vs. cholangiocytes), while enabling further hepatic receptor pathway activation (for example, PXR and CAR) in response to chemical exposure. 48 hours after plating, the culture medium was replaced with HepaRG Serum-Free Incudtion Media. Cells were exposed to each test chemical in duplicate and maintained in CO2 incubators for another 48 hours. Chemical plates were thawed to room temperature and 200x concentrations of treatment groups were prepared. 8-point conentration-reponse curves were made with the highest exposure at 100 uM, followed by half-log dilutions, all in 0.5% DMSO. Each test plate contained variouse controls, induction positive controls (1mM phenobarbital), cytotoxicity positive controls ([…] aflatoxin B1), vehicle controls (0.5% DMSO), and total lysis controls (0.5% DMSO). Cell morphology images were taken using an Essen IncuCyte FLR automated microscope, with six 96-well plates imaged in about 24 minutes. Images were captured and exported and JPEG files. Spent culture media was transfered to black-well plates for the LDH assay, and remaining media was sorted at -80 C for later use. Cells were treated with RLT buffer and frozen until shipped for gene expression analysis. Total RNA was isolated from the cell suspension in 75 uL of Buffer RLT (Qiagen, Germantown, MD 20874) by Quintiles/Expression Analysis (Durham, NC) using a custom isolation procedure. Total RNA from each plate well was transferred to a preamplification plate. Fluidigm's 96.96 Dynamic ArrayTM (Fluidigm, Amsterdam, the Netherlands) technology was used for gene expression analyses by quantitative reverse transcription polymerase chain reaction (qRT-PCR, performed by Quintiles/Expression Analysis, Durham, NC)89. Standard TaqManTM Assays (Applied Biosystems/ThermoFisher Scientific, Foster City, CA) were used to assess the expression of 93 genes selected based on their selectivity and sensitivity to important hepatic receptors known to be modulated by environmental chemicals; importance in human hepatocyte functionality; and hepatotoxicity. […]
As for `COc1ccc(C(=CC(=O)N2CCOCC2)c2ccc(Cl)cc2)cc1OC`, the call was inactive.
On the same count and under the same terms, as for `CCOP(=O)(SC(C)CC)N1CCSC1=O` (stereo not given), the entry is “inactive”; as for `CC(Oc1cccc(Cl)c1)C(=O)O` (stereo not given), “inactive”.
Consider `Nc1c(Cl)cc([N+](=O)[O-])cc1Cl`, for which the result was inactive.
Turning to `COP(=O)(OC)SCn1c(=O)oc2cc(Cl)cnc21`, the call was inactive.
As to `CCCCOC(=O)[C@@H](C)Oc1ccc(Oc2ccc(C#N)cc2F)cc1`, the result was inactive.
Still for that read-out and setting: for `CCOC(=O)COc1cc(-c2nn(C)c(OC(F)F)c2Cl)c(F)cc1Cl` the value was “inactive”.
One may read the AC50 as the concentration at which the activity in the assay is half-maximal. Regarding `C[Si](Cn1cncn1)(c1ccc(F)cc1)c1ccc(F)cc1`, the AC50 is 74.6 µM (active).
As for `CC(C1CC1)C(O)(Cn1cncn1)c1ccc(Cl)cc1` (stereo not given), the compound was called inactive.
`CN(C)NC(=O)CCC(=O)O`: the compound was called inactive.
Still for that read-out and setting: as for `CCOP(=O)(OCC)Oc1cc(C)nc(C(C)C)n1`, the entry is “inactive”.
As for `C[N+]1(C)CCCCC1`, the result was inactive.
The same measure, in the same setting: as for `CNc1cnn(-c2cccc(C(F)(F)F)c2)c(=O)c1Cl`, the entry is “inactive”.
Take `CCCOc1nn(C(=O)NS(=O)(=O)c2ccccc2C(=O)OC)c(=O)n1C`: the call was inactive.
With `CCCCN(CC)c1c([N+](=O)[O-])cc(C(F)(F)F)cc1[N+](=O)[O-]`, the call was inactive.
The same measure, in the same setting: for `CC(=NC#N)N(C)Cc1ccc(Cl)nc1` the value was “inactive”; for `COP(=O)(OC)OC(Br)C(Cl)(Cl)Br` (stereo not given), “inactive”; for `CNC(=O)ON=C(SC)C(=O)N(C)C`, “inactive”.
On the same count and under the same terms, for `CSc1nnc(C(C)(C)C)c(=O)n1N` the value was “inactive”.
Still for that read-out and setting: as for `CCc1cccc(C)c1N(C(=O)CCl)C(C)COC` (stereo not given), the entry is “inactive”; as for `CCOP(=S)(OCC)Oc1ccc([N+](=O)[O-])cc1`, “inactive”.
As to `CN(C)[C@@H]1C(=O)C(C(N)=O)=C(O)[C@@]2(O)C(=O)C3=C(O)c4c(O)cccc4[C@@](C)(O)[C@H]3[C@H](O)[C@@H]12`, the outcome was inactive.
In the case of `CC[C@H](C)[C@H]1O[C@]2(C=C[C@@H]1C)C[C@@H]1C[C@@H](C/C=C(\C)[C@@H](O[C@H]3C[C@H](OC)[C@@H](O[C@H]4C[C@H](OC)[C@@H](NC)[C@H](C)O4)[C@H](C)O3)[C@@H](C)/C=C/C=C3\CO[C@@H]4[C@H](O)C(C)=C[C@@H](C(=O)O1)[C@]34O)O2`, the AC50 was 27.9 µM (active).
Consider `S=C1NCCN1`, for which the result was inactive.
As for `C=C(C)[C@H]1Cc2c(ccc3c2O[C@@H]2COc4cc(OC)c(OC)cc4[C@@H]2C3=O)O1`, the AC50 is 11.7 µM (active).
For the compound `CNC(=O)Oc1cccc2c1OC(C)(C)O2`, the result was inactive.
The same measure, in the same setting: for `CCNc1nc(Cl)nc(NC(C)(C)C#N)n1` the value was “inactive”; for `COc1cc(OC)nc(Sc2cccc(Cl)c2C(=O)O)n1`, “inactive”.
In the case of `CCCSP(=O)(OCC)Oc1ccc(Br)cc1Cl` (stereo not given), the outcome was inactive.
Turning to `O=[N+]([O-])c1cc(C(F)(F)F)c(Cl)c([N+](=O)[O-])c1Nc1ncc(C(F)(F)F)cc1Cl`, the outcome was inactive.
The same measure, in the same setting: for `CCC(=O)Nc1ccc(Cl)c(Cl)c1` the value was “inactive”; for `COP(=O)(NC(C)=O)SC` (stereo not given), “inactive”; for `CCCSP(=O)(OCC)SCCC`, “inactive”.
`Cc1cc(C2CC2)nc(Nc2ccccc2)n1`: the compound was classed as inactive.
Still for that read-out and setting: for `Cc1ccn2nc(S(=O)(=O)Nc3c(F)cccc3F)nc2n1` the value was “inactive”; for `O=c1ccc(=O)[nH][nH]1`, “inactive”; for `CCOP(=S)(Oc1cnc(C(C)(C)C)nc1)OC(C)C` (stereo not given), “inactive”.
Still for that read-out and setting: as for `CN(C)C(=O)Nc1cccc(C(F)(F)F)c1`, the entry is “inactive”; as for `CCc1cccc(CC)c1N(COC)C(=O)CCl`, “inactive”; as for `CC(C)N(C(=O)SCC(Cl)=C(Cl)Cl)C(C)C`, “inactive”.
